In the supplement of paper PMC10849652:
About 8,800 targets were measured; listed, in parts, are those with a hit and a random draw of the rest. About 0.5% of all pairs of compound and target were hits.

Assays:
Experiment in all cases: log2 fold change, soluble protein after heating vs DMSO (PISA); higher = thermal stabilisation; K562 lysate, 10 uM; active = over 0.2 and 3.5 SD of the protein, either way, in both replicates (recomputed)
lapatinib = compound: CS(=O)(=O)CCNCc1ccc(-c2ccc3ncnc(Nc4ccc(OCc5cccc(F)c5)c(Cl)c4)c3c2)o1 [lapatinib]
How it was run: (§1)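 Quantification was by TMTpro 16plex LC-MS/MS with equalised channel sums, applied to the supernatant after 21,000xg for 90 min. Samples were crude K562 extract at 1 mg/mL protein in PBS pH 7.4 with 1 mM MgCl2, treated with 10 μM compound for 30 min, heated for 3 min across 48°C-58°C, pooled and brought to 0.5% NP-40 at 4°C. Values are log-two fold changes in thermal stability relative to solvent controls, from duplicates.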

pictilisib = compound: CS(=O)(=O)N1CCN(Cc2cc3nc(-c4cccc5[nH]ncc45)nc(N4CCOCC4)c3s2)CC1 [pictilisib]
How it was run: as §1

crizotinib = compound: C[C@@H](Oc1cc(-c2cnn(C3CCNCC3)c2)cnc1N)c1c(Cl)ccc(F)c1Cl [crizotinib]
How it was run: as §1

[1] = compound: C[C@H](C1=CC=C(C=C1)C(=O)NC2=C3C=CNC3=NC=C2)N
How it was run: as §1

duvelisib = compound: C[C@H](Nc1ncnc2nc[nH]c12)c1cc2cccc(Cl)c2c(=O)n1-c1ccccc1 [duvelisib]
How it was run: as §1

gandotinib = compound: Cc1cc(Nc2cc(CN3CCOCC3)c3nc(C)c(Cc4ccc(Cl)cc4F)n3n2)n[nH]1 [gandotinib]
How it was run: as §1

tozasertib = compound: Cc1cc(Nc2cc(N3CCN(C)CC3)nc(Sc3ccc(NC(=O)C4CC4)cc3)n2)n[nH]1 [tozasertib]
How it was run: as §1

doramapimod = compound: Cc1ccc(-n2nc(C(C)(C)C)cc2NC(=O)Nc2ccc(OCCN3CCOCC3)c3ccccc23)cc1 [doramapimod]
How it was run: as §1

bafetinib = compound: Cc1ccc(NC(=O)c2ccc(CN3CC[C@H](N(C)C)C3)c(C(F)(F)F)c2)cc1Nc1nccc(-c2cncnc2)n1 [bafetinib]
How it was run: as §1

[2] = compound: Cc1cccc(CC(=O)N2CCc3c2ccc(-c2cn(C)c4ncnc(N)c24)c3F)n1
How it was run: as §1

nilotinib = compound: Cc1cn(-c2cc(NC(=O)c3ccc(C)c(Nc4nccc(-c5cccnc5)n4)c3)cc(C(F)(F)F)c2)cn1 [nilotinib]
How it was run: as §1

[3] = compound: Cc1nc(Nc2n[nH]c3c2CN(C(=O)N[C@H](CN(C)C)c2ccccc2)C3(C)C)c2sccc2n1
How it was run: as §1

dasatinib = compound: Cc1nc(Nc2ncc(C(=O)Nc3c(C)cccc3Cl)s2)cc(N2CCN(CCO)CC2)n1 [dasatinib]
How it was run: as §1

[4] = compound: Cc1ncc(-c2ccnc(Nc3ccc(S(C)(=O)=O)cc3)n2)n1C(C)C
How it was run: as §1

[5] = compound: Cn1cc(-c2ccc3c(c2)CCN3C(=O)Cc2cccc(C(F)(F)F)c2)c2c(N)ncnc21
How it was run: as §1

quisinostat = compound: Cn1cc(CNCC2CCN(c3ncc(C(=O)NO)cn3)CC2)c2ccccc21 [quisinostat]
How it was run: as §1

tipifarnib = compound: Cn1cncc1[C@@](N)(c1ccc(Cl)cc1)c1ccc2c(c1)c(-c1cccc(Cl)c1)cc(=O)n2C [tipifarnib]
How it was run: as §1

[6] = compound: NC(=O)Nc1cc(-c2cccc(F)c2)sc1C(=O)N[C@H]1CCCNC1
How it was run: as §1

[7] = compound: NC(=O)c1cnc(N[C@@H]2CCCC[C@@H]2N)nc1Nc1cccc(-n2nccn2)c1
How it was run: as §1

[8] = compound: NC1(c2ccc(-c3nc4ccn5c(=O)[nH]nc5c4cc3-c3ccccc3)cc2)CCC1
How it was run: as §1

Measured: log2 fold change

ACBD6 (UniProt Q9BR61)
Chain of UniProt Q9BR61 (Q9BR61 whole entry, looked up): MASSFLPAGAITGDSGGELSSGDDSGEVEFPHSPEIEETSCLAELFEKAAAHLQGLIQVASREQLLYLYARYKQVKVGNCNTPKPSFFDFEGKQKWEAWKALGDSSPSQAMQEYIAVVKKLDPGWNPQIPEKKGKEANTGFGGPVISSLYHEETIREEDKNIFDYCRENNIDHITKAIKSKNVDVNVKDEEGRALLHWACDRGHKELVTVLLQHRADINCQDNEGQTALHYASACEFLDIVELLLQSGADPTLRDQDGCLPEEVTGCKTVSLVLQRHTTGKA
inactive: lapatinib -0.002 | pictilisib 0.01 | crizotinib -0.04 | [1] -0.036 | duvelisib 0.063 | gandotinib -0.01 | tozasertib -0.051 | doramapimod -0.024 | bafetinib -0.047 | [2] 0.006 | nilotinib -0.032 | [3] 0.007 | dasatinib 0.04 | [4] 0.012 | [5] 0.013 | quisinostat -0.017 | tipifarnib 0.013 | [6] -0.014 | [7] 0.06 | [8] -0.04

ABHD17B (UniProt Q5VST6)
Chain of UniProt Q5VST6 (Q5VST6 whole entry, looked up): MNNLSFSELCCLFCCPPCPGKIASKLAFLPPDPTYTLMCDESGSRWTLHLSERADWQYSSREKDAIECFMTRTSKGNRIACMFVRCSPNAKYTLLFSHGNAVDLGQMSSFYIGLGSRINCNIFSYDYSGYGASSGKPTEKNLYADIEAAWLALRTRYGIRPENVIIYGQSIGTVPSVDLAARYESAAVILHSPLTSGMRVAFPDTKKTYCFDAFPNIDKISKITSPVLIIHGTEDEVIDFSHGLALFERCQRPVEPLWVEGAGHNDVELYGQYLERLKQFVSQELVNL
active: tozasertib -0.513
inactive: lapatinib 0.075 | pictilisib -0.076 | crizotinib -0.051 | [1] 0.01 | duvelisib 0.026 | gandotinib -0.012 | doramapimod -0.026 | bafetinib 0.01 | [2] 0.183 | nilotinib 0.032 | [3] 0.057 | dasatinib 0.007 | [4] 0.087 | [5] 0.095 | quisinostat 0.003 | tipifarnib -0.099 | [6] 0.009 | [7] -0.041 | [8] 0.009

AGO4 (UniProt Q9HCK5)
inactive: lapatinib 0.013 | pictilisib -0.076 | crizotinib -0.01 | [1] -0.113 | duvelisib 0.014 | gandotinib 0.048 | tozasertib -0.001 | doramapimod -0.014 | bafetinib -0.004 | [2] 0.002 | nilotinib -0.152 | [3] 0.07 | dasatinib 0 | [4] 0.004 | [5] -0.022 | quisinostat -0.037 | tipifarnib 0.005 | [6] 0.015 | [7] 0.014 | [8] -0.002

ACADS (UniProt P16219)
Chain of UniProt P16219 (P16219 whole entry, looked up): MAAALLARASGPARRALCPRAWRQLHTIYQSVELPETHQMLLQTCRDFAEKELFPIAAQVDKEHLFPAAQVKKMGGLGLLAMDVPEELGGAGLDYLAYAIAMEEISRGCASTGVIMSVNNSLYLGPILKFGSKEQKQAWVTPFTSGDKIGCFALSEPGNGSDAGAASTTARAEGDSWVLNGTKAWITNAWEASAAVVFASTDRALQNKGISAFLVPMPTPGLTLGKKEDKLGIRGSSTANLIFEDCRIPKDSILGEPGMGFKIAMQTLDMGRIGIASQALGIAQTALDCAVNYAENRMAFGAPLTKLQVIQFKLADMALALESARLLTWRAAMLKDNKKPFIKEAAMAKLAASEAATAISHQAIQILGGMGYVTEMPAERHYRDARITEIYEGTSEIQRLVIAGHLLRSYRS
active: nilotinib 0.278
inactive: lapatinib -0.004 | pictilisib -0.018 | crizotinib -0.027 | [1] -0.026 | duvelisib -0.003 | gandotinib 0.016 | tozasertib -0.013 | doramapimod 0.008 | bafetinib 0.037 | [2] 0.034 | [3] -0.04 | dasatinib -0.002 | [4] -0.025 | [5] 0.033 | quisinostat -0.009 | tipifarnib -0.018 | [6] 0.032 | [7] 0.01 | [8] 0.017

ASNS (UniProt P08243)
Chain of UniProt P08243 (P08243 whole entry, looked up): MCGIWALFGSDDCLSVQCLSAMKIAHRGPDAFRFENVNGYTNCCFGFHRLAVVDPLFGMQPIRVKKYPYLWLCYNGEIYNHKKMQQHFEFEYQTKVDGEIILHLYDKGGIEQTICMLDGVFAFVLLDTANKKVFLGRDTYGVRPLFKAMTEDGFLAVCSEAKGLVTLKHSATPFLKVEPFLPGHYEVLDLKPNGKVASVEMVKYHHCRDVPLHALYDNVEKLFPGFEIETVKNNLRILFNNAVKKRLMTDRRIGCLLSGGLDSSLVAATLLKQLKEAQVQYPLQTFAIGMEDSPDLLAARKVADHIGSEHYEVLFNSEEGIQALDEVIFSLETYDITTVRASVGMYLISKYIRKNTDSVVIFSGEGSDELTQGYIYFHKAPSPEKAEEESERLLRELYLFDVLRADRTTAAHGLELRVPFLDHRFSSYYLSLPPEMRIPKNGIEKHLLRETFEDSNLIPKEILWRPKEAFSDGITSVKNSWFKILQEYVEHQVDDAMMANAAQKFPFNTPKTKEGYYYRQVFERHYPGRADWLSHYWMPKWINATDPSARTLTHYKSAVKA
inactive: lapatinib -0.019 | pictilisib -0.012 | crizotinib -0.042 | [1] 0.013 | duvelisib -0.001 | gandotinib -0.051 | tozasertib 0.011 | doramapimod -0.01 | bafetinib -0.033 | [2] 0.002 | nilotinib -0.004 | [3] -0.008 | dasatinib -0.039 | [4] -0.018 | [5] 0.025 | quisinostat 0.027 | tipifarnib 0.017 | [6] 0.027 | [7] -0.01 | [8] -0.028

ACACB (UniProt O00763)
inactive: lapatinib -0.032 | pictilisib -0.029 | crizotinib -0.103 | [1] -0.113 | duvelisib 0.032 | gandotinib 0.021 | tozasertib 0.072 | doramapimod 0.054 | bafetinib -0.113 | [2] 0.165 | nilotinib -0.001 | [3] -0.042 | dasatinib -0.021 | [4] -0.052 | [5] 0.05 | quisinostat -0.061 | tipifarnib 0.048 | [6] 0.062 | [7] -0.001 | [8] -0.018

ADRM1 (UniProt Q16186)
Chain of UniProt Q16186 (Q16186 whole entry, looked up): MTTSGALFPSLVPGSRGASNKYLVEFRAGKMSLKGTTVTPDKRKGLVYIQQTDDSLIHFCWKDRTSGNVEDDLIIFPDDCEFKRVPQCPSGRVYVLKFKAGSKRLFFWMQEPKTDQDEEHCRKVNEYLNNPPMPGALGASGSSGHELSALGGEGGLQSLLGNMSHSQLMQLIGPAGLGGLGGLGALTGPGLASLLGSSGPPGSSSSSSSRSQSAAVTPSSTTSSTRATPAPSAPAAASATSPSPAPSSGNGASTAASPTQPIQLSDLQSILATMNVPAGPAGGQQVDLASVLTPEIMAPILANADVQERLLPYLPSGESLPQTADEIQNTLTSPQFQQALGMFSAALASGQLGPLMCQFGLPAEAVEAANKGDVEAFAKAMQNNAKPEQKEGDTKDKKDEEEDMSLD
inactive: lapatinib -0.009 | pictilisib -0.012 | crizotinib -0.05 | [1] 0.019 | duvelisib 0.03 | gandotinib -0.014 | tozasertib -0.019 | doramapimod 0.042 | bafetinib 0.006 | [2] 0.02 | nilotinib 0.002 | [3] -0.006 | dasatinib -0.063 | [4] 0.015 | [5] -0.003 | quisinostat -0.102 | tipifarnib -0.017 | [6] 0.011 | [7] 0.008 | [8] -0.003

AGL (UniProt P35573)
Chain of UniProt P35573 (P35573 whole entry, looked up): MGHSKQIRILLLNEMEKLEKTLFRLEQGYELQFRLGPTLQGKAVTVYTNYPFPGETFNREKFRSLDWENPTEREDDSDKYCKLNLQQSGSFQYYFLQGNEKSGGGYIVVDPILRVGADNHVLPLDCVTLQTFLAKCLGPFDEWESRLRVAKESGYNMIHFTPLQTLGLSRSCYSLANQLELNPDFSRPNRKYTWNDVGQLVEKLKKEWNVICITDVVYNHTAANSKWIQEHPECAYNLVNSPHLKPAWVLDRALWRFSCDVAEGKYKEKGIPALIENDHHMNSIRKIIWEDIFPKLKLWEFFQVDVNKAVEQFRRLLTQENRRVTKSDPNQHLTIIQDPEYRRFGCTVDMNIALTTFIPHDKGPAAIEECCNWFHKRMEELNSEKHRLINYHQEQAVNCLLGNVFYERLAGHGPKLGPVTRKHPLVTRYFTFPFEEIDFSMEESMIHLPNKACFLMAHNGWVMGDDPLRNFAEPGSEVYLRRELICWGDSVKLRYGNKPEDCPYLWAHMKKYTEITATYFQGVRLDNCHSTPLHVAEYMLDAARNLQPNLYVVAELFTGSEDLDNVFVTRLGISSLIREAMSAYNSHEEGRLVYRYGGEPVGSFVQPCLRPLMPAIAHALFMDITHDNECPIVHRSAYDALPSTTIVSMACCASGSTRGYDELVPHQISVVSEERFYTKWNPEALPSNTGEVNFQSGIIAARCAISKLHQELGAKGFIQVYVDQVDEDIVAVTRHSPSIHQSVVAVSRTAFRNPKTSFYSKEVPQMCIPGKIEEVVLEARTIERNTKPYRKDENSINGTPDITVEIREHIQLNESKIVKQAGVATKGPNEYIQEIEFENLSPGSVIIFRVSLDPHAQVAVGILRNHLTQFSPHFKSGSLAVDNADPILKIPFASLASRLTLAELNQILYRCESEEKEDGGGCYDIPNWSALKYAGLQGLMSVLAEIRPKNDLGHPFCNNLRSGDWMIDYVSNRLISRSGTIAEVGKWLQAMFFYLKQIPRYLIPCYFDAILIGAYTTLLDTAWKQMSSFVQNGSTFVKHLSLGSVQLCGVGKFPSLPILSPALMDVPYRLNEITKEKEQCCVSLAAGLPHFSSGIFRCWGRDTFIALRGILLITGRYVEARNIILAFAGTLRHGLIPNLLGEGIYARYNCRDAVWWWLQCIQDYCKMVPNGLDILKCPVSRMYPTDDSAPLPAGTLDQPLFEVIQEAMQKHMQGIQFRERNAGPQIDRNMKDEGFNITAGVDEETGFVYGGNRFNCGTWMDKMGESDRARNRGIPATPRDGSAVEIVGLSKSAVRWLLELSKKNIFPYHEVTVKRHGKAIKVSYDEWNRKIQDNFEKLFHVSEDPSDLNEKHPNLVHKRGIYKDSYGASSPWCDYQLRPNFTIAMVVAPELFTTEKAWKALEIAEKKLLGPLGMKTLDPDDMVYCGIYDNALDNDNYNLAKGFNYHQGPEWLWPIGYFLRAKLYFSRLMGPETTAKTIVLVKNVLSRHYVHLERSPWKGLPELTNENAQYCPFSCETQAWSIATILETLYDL
inactive: lapatinib -0.004 | pictilisib 0 | crizotinib -0.019 | [1] 0.115 | duvelisib -0.013 | gandotinib -0.094 | tozasertib 0.014 | doramapimod 0.029 | bafetinib -0.037 | [2] -0.059 | nilotinib -0.024 | [3] -0.007 | dasatinib -0.027 | [4] -0.005 | [5] 0.028 | quisinostat -0.016 | tipifarnib 0.016 | [6] 0.038 | [7] 0.016 | [8] -0.007

APOB (UniProt P04114)
inactive: lapatinib 0.054 | pictilisib 0.004 | crizotinib -0.003 | [1] -0.182 | duvelisib 0.104 | gandotinib 0.084 | tozasertib 0.015 | doramapimod 0.024 | bafetinib -0.091 | [2] 0.06 | nilotinib -0.002 | [3] 0.022 | dasatinib -0.096 | [4] -0.017 | [5] -0.038 | quisinostat -0.092 | tipifarnib 0.033 | [6] 0.013 | [7] -0.035 | [8] 0.008

AHCYL1 (UniProt O43865)
Chain of UniProt O43865 (O43865 whole entry, looked up): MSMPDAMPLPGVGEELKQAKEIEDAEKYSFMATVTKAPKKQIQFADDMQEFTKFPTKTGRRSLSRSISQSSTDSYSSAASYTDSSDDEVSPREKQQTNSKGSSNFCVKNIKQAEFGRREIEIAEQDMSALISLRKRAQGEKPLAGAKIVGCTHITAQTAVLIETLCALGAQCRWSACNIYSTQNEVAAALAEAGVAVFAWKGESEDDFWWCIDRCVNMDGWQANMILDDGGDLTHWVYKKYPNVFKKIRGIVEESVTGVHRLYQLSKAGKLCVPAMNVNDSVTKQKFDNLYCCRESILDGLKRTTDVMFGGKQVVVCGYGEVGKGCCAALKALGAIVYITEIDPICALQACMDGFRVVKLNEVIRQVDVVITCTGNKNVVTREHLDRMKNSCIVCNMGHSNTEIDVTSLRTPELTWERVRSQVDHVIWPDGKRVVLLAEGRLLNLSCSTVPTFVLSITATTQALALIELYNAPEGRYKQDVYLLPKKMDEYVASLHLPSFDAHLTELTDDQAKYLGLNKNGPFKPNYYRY
inactive: lapatinib -0.001 | pictilisib 0.008 | crizotinib -0.028 | [1] -0.012 | duvelisib 0.043 | gandotinib -0.067 | tozasertib -0.031 | doramapimod 0.013 | bafetinib -0.047 | [2] 0.001 | nilotinib -0.077 | [3] -0.011 | dasatinib -0.015 | [4] 0.021 | [5] 0.02 | quisinostat -0.079 | tipifarnib -0.001 | [6] 0.066 | [7] -0.005 | [8] -0.087

ABHD11 (UniProt Q8NFV4)
Chain of UniProt Q8NFV4 (Q8NFV4 whole entry, looked up): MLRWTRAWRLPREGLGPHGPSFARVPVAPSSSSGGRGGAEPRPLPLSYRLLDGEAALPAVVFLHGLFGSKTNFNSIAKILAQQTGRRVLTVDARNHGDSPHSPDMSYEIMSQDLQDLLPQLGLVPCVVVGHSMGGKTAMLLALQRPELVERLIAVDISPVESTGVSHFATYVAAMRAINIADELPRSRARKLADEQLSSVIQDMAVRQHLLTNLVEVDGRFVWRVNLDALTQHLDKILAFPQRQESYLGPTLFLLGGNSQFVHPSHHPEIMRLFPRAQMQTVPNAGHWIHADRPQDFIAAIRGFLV
active: gandotinib 0.853
inactive: lapatinib 0.024 | pictilisib 0.033 | crizotinib -0.019 | [1] -0.121 | duvelisib 0.028 | tozasertib 0.081 | doramapimod -0.034 | bafetinib 0.009 | [2] 0.05 | nilotinib -0.001 | [3] -0.021 | dasatinib -0.005 | [4] -0.044 | [5] 0.079 | quisinostat 0.081 | tipifarnib 0.042 | [6] -0.016 | [7] 0.04 | [8] -0.003

ALDH1A1 (UniProt P00352)
inactive: lapatinib 0.002 | pictilisib -0.068 | crizotinib 0.004 | [1] 0.05 | duvelisib -0.023 | gandotinib -0.111 | tozasertib -0.006 | doramapimod -0.015 | bafetinib 0.061 | [2] -0.164 | nilotinib 0.036 | [3] -0.019 | [4] -0.012 | [5] -0.04 | quisinostat 0.015 | tipifarnib 0.019 | [6] 0.014 | [7] -0.011 | [8] 0.034
active: dasatinib 0.306

ASPH (UniProt Q12797)
inactive: lapatinib -0.035 | pictilisib -0.012 | crizotinib -0.025 | [1] 0.048 | duvelisib -0.022 | gandotinib -0.04 | tozasertib 0.037 | doramapimod 0.008 | bafetinib 0.029 | [2] 0.005 | nilotinib -0.033 | [3] -0.025 | dasatinib 0.089 | [4] 0.011 | [5] -0.019 | quisinostat -0.02 | tipifarnib 0.004 | [6] -0.005 | [7] -0.009 | [8] -0.013

ANXA2 isoform 2 (UniProt P07355)
Chain of UniProt P07355 (P07355 whole entry, looked up): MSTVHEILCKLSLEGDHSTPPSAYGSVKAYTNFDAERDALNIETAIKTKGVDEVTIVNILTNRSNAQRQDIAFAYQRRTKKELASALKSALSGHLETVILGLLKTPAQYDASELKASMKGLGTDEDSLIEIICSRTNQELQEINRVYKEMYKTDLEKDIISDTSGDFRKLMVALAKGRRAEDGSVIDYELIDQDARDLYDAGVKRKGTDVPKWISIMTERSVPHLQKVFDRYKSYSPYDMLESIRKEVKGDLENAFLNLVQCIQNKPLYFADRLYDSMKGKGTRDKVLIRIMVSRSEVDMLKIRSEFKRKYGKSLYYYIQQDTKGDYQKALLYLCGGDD
inactive: lapatinib 0.009 | pictilisib -0.005 | crizotinib 0.029 | [1] 0.017 | duvelisib -0.028 | gandotinib 0.008 | tozasertib -0.001 | doramapimod -0.024 | bafetinib 0.065 | [2] -0.041 | nilotinib 0.035 | [3] -0.016 | dasatinib 0.048 | [4] 0.003 | [5] -0.017 | quisinostat 0.064 | tipifarnib 0.016 | [6] -0.018 | [7] -0.015 | [8] 0.022

AFF4 (UniProt Q9UHB7)
inactive: lapatinib 0.003 | pictilisib -0.007 | crizotinib -0.033 | [1] 0.011 | duvelisib 0.059 | gandotinib 0.066 | tozasertib 0 | doramapimod 0 | bafetinib 0.05 | [2] 0.001 | nilotinib -0.039 | [3] -0.068 | dasatinib 0.005 | [4] 0.012 | [5] 0.023 | quisinostat 0.02 | tipifarnib 0.065 | [6] 0.032 | [7] -0.026 | [8] 0.022

AIP (UniProt O00170)
Chain of UniProt O00170 (O00170 whole entry, looked up): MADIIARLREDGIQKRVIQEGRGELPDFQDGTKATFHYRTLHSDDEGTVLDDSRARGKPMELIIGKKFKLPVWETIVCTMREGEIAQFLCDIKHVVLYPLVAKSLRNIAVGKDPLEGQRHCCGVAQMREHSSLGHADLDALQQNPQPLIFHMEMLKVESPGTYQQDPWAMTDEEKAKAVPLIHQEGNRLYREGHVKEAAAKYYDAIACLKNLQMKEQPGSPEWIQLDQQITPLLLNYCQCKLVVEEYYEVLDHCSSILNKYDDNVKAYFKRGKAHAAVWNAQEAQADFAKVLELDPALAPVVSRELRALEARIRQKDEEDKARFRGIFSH
active: [1] 0.41
inactive: lapatinib -0.004 | pictilisib -0.026 | crizotinib 0.021 | duvelisib -0.031 | gandotinib -0.019 | tozasertib -0.012 | doramapimod -0.022 | bafetinib 0.055 | [2] -0.043 | nilotinib 0.024 | [3] -0.001 | dasatinib 0.018 | [4] 0.028 | [5] 0.008 | quisinostat 0.007 | tipifarnib 0.027 | [6] -0.011 | [7] -0.016 | [8] 0.024
